Measured values from the supplement of paper PMC7261846.
Where a name gives a salt, the structure may show the parent alone. ± gives the uncertainty stated by the source.

Tested on: Candida albicans SNY425 biofilm
Experiment: biofilm OD600 with compound plus antifungal (OD600 (absorbance)); higher = more biofilm remaining
[1] = assay detail: disruption of 24-h mature biofilm (compound + antifungal for a second 24 h)
[2] = assay detail: sustained inhibition (compound + antifungal during 90-min adherence and 24-h growth)

Row | Structure (SMILES) | biofilm OD600 [1] | biofilm OD600 [2]
1 | O=C[C@@H]1CCCN1C(=O)[C@@H]1CCCN1C(=O)OCc1ccccc1 [Z-Prolyl-prolinal] + C[C@@H]1[C@H](O)[C@@H](C)/C=C/C=C/C=C/C=C/C=C/C=C/C=C/[C@H](O[C@@H]2O[C@H](C)[C@@H](O)[C@H](N)[C@@H]2O)C[C@@H]2O[C@](O)(C[C@@H](O)C[C@@H](O)[C@H](O)CC[C@@H](O)C[C@@H](O)CC(=O)O[C@H]1C)C[C@H](O)[C@H]2C(=O)O [amphotericin B] (first compound 12.5 µM) | 0.262 ± 0.013 | 0.156 ± 0.0083
2 | CCN1C(=O)C=CC1=O [N-Ethylmaleimide] + CC[C@H](C)C[C@H](C)CCCCCCCCC(=O)N[C@H]1C[C@@H](O)[C@@H](NCCN)NC(=O)[C@@H]2[C@@H](O)CCN2C(=O)[C@H]([C@H](O)CCN)NC(=O)[C@H]([C@H](O)[C@@H](O)c2ccc(O)cc2)NC(=O)[C@@H]2C[C@@H](O)CN2C(=O)[C@H]([C@@H](C)O)NC1=O [caspofungin] (first compound 4 µM) | 0.281 ± 0.013 | 0.17 ± 0.0037
3 | CC(NC(=O)C(Cc1ccccc1)NC(=O)OCc1ccccc1)C(=O)CF (centres undefined) + CC[C@H](C)C[C@H](C)CCCCCCCCC(=O)N[C@H]1C[C@@H](O)[C@@H](NCCN)NC(=O)[C@@H]2[C@@H](O)CCN2C(=O)[C@H]([C@H](O)CCN)NC(=O)[C@H]([C@H](O)[C@@H](O)c2ccc(O)cc2)NC(=O)[C@@H]2C[C@@H](O)CN2C(=O)[C@H]([C@@H](C)O)NC1=O [caspofungin] (first compound 12.5 µM) | 0.3 ± 0.005 | 0.185 ± 0.0046
4 | O=C(O[C@@H]1Cc2c(O)cc(O)cc2O[C@@H]1c1cc(O)c(O)c(O)c1)c1cc(O)c(O)c(O)c1 [Epigallocatechin gallate] + C[C@@H]1[C@H](O)[C@@H](C)/C=C/C=C/C=C/C=C/C=C/C=C/C=C/[C@H](O[C@@H]2O[C@H](C)[C@@H](O)[C@H](N)[C@@H]2O)C[C@@H]2O[C@](O)(C[C@@H](O)C[C@@H](O)[C@H](O)CC[C@@H](O)C[C@@H](O)CC(=O)O[C@H]1C)C[C@H](O)[C@H]2C(=O)O [amphotericin B] (first compound 12.5 µM) | 0.27 ± 0.017 | 0.231 ± 0.014
5 | Cc1cccc(C)c1OCC(=O)N[C@@H](Cc1ccccc1)[C@@H](O)C[C@H](Cc1ccccc1)NC(=O)[C@H](C(C)C)N1CCCNC1=O [lopinavir] + CC[C@H](C)C[C@H](C)CCCCCCCCC(=O)N[C@H]1C[C@@H](O)[C@@H](NCCN)NC(=O)[C@@H]2[C@@H](O)CCN2C(=O)[C@H]([C@H](O)CCN)NC(=O)[C@H]([C@H](O)[C@@H](O)c2ccc(O)cc2)NC(=O)[C@@H]2C[C@@H](O)CN2C(=O)[C@H]([C@@H](C)O)NC1=O [caspofungin] (first compound 12.5 µM) | 0.153 ± 0.0047 | 0.0941 ± 0.0079
6 | NC(=O)c1cccc(-c2cccc(OC(=O)NC3CCCCC3)c2)c1 + C[C@@H]1[C@H](O)[C@@H](C)/C=C/C=C/C=C/C=C/C=C/C=C/C=C/[C@H](O[C@@H]2O[C@H](C)[C@@H](O)[C@H](N)[C@@H]2O)C[C@@H]2O[C@](O)(C[C@@H](O)C[C@@H](O)[C@H](O)CC[C@@H](O)C[C@@H](O)CC(=O)O[C@H]1C)C[C@H](O)[C@H]2C(=O)O [amphotericin B] (first compound 12.5 µM) | 0.295 ± 0.0047 | 0.178 ± 0.0061
7 | Cc1ccc(S(=O)(=O)N[C@@H](Cc2ccccc2)C(=O)CCl)cc1 + C[C@@H]1[C@H](O)[C@@H](C)/C=C/C=C/C=C/C=C/C=C/C=C/C=C/[C@H](O[C@@H]2O[C@H](C)[C@@H](O)[C@H](N)[C@@H]2O)C[C@@H]2O[C@](O)(C[C@@H](O)C[C@@H](O)[C@H](O)CC[C@@H](O)C[C@@H](O)CC(=O)O[C@H]1C)C[C@H](O)[C@H]2C(=O)O [amphotericin B] (first compound 4 µM) | 0.25 ± 0.011 | 0.158 ± 0.0081
8 | CC(C)CC(=O)N[C@H](C(=O)N[C@H](C(=O)N[C@@H](CC(C)C)[C@@H](O)CC(=O)N[C@@H](C)C(=O)N[C@@H](CC(C)C)[C@@H](O)CC(=O)O)C(C)C)C(C)C [Pepstatin A] + CC[C@H](C)C[C@H](C)CCCCCCCCC(=O)N[C@H]1C[C@@H](O)[C@@H](NCCN)NC(=O)[C@@H]2[C@@H](O)CCN2C(=O)[C@H]([C@H](O)CCN)NC(=O)[C@H]([C@H](O)[C@@H](O)c2ccc(O)cc2)NC(=O)[C@@H]2C[C@@H](O)CN2C(=O)[C@H]([C@@H](C)O)NC1=O [caspofungin] (first compound 12.5 µM) | 0.264 ± 0.01 | 0.18 ± 0.013
9 | CO[C@@H]1[C@H](OC(=O)/C=C/C=C/C=C/C=C/C(=O)O)CC[C@]2(CO2)[C@H]1[C@@]1(C)O[C@@H]1CC=C(C)C [Fumagillin] + CC[C@H](C)C[C@H](C)CCCCCCCCC(=O)N[C@H]1C[C@@H](O)[C@@H](NCCN)NC(=O)[C@@H]2[C@@H](O)CCN2C(=O)[C@H]([C@H](O)CCN)NC(=O)[C@H]([C@H](O)[C@@H](O)c2ccc(O)cc2)NC(=O)[C@@H]2C[C@@H](O)CN2C(=O)[C@H]([C@@H](C)O)NC1=O [caspofungin] (first compound 12.5 µM) | 0.257 ± 0.0085 | 0.166 ± 0.0044
10 | CCCC[C@@H](C=O)NC(=O)[C@H](CC(C)C)NC(=O)OCc1ccccc1 [Calpeptin] + CC[C@H](C)C[C@H](C)CCCCCCCCC(=O)N[C@H]1C[C@@H](O)[C@@H](NCCN)NC(=O)[C@@H]2[C@@H](O)CCN2C(=O)[C@H]([C@H](O)CCN)NC(=O)[C@H]([C@H](O)[C@@H](O)c2ccc(O)cc2)NC(=O)[C@@H]2C[C@@H](O)CN2C(=O)[C@H]([C@@H](C)O)NC1=O [caspofungin] (first compound 12.5 µM) | 0.263 ± 0.0082 | 0.174 ± 0.0085
11 | CC(C)(C)NC(=O)[C@@H]1C[C@@H]2CCCC[C@@H]2CN1C[C@@H](O)[C@H](Cc1ccccc1)NC(=O)[C@H](CC(N)=O)NC(=O)c1ccc2ccccc2n1 [saquinavir] + C[C@@H]1[C@H](O)[C@@H](C)/C=C/C=C/C=C/C=C/C=C/C=C/C=C/[C@H](O[C@@H]2O[C@H](C)[C@@H](O)[C@H](N)[C@@H]2O)C[C@@H]2O[C@](O)(C[C@@H](O)C[C@@H](O)[C@H](O)CC[C@@H](O)C[C@@H](O)CC(=O)O[C@H]1C)C[C@H](O)[C@H]2C(=O)O [amphotericin B] (first compound 12.5 µM) | 0.243 ± 0.0076 | 0.0922 ± 0.0023
12 | CCCCCCCCCC(=O)N[C@@H](CCCN=C(N)N)C(=O)N[C@H](C(=O)N[C@@H](CCCCN)C(=O)N[C@@H](CCCN=C(N)N)C(=O)CCl)C(C)C + C[C@@H]1[C@H](O)[C@@H](C)/C=C/C=C/C=C/C=C/C=C/C=C/C=C/[C@H](O[C@@H]2O[C@H](C)[C@@H](O)[C@H](N)[C@@H]2O)C[C@@H]2O[C@](O)(C[C@@H](O)C[C@@H](O)[C@H](O)CC[C@@H](O)C[C@@H](O)CC(=O)O[C@H]1C)C[C@H](O)[C@H]2C(=O)O [amphotericin B] (first compound 4 µM) | 0.261 ± 0.0041 | 0.188 ± 0.0044
13 | Cc1c(O)cccc1C(=O)N[C@@H](CSc1ccccc1)[C@H](O)CN1C[C@H]2CCCC[C@H]2C[C@H]1C(=O)NC(C)(C)C [nelfinavir] + C[C@@H]1[C@H](O)[C@@H](C)/C=C/C=C/C=C/C=C/C=C/C=C/C=C/[C@H](O[C@@H]2O[C@H](C)[C@@H](O)[C@H](N)[C@@H]2O)C[C@@H]2O[C@](O)(C[C@@H](O)C[C@@H](O)[C@H](O)CC[C@@H](O)C[C@@H](O)CC(=O)O[C@H]1C)C[C@H](O)[C@H]2C(=O)O [amphotericin B] (first compound 12.5 µM) | 0.237 ± 0.0057 | 0.112 ± 0.01
14 | C[C@]1(Cn2ccnn2)[C@H](C(=O)O)N2C(=O)C[C@H]2S1(=O)=O [Tazobactam] + CC[C@H](C)C[C@H](C)CCCCCCCCC(=O)N[C@H]1C[C@@H](O)[C@@H](NCCN)NC(=O)[C@@H]2[C@@H](O)CCN2C(=O)[C@H]([C@H](O)CCN)NC(=O)[C@H]([C@H](O)[C@@H](O)c2ccc(O)cc2)NC(=O)[C@@H]2C[C@@H](O)CN2C(=O)[C@H]([C@@H](C)O)NC1=O [caspofungin] (first compound 12.5 µM) | 0.275 ± 0.014 | 0.181 ± 0.0097
15 | NC(=O)c1cccc(-c2cccc(OC(=O)NC3CCCCC3)c2)c1 + OC(Cn1cncn1)(Cn1cncn1)c1ccc(F)cc1F [fluconazole] (first compound 12.5 µM) | 0.283 ± 0.0052 | 0.118 ± 0.0073
16 | CC[C@H](C)[C@H](N)C(=O)N1CCSC1 [P32/98 hemifumarate salt] + CC[C@H](C)C[C@H](C)CCCCCCCCC(=O)N[C@H]1C[C@@H](O)[C@@H](NCCN)NC(=O)[C@@H]2[C@@H](O)CCN2C(=O)[C@H]([C@H](O)CCN)NC(=O)[C@H]([C@H](O)[C@@H](O)c2ccc(O)cc2)NC(=O)[C@@H]2C[C@@H](O)CN2C(=O)[C@H]([C@@H](C)O)NC1=O [caspofungin] (first compound 12.5 µM) | 0.254 ± 0.0085 | 0.171 ± 0.0047
17 | O=c1oc(Cl)c(Cl)c2ccccc12 [3,4-Dichloroisocoumarin] + C[C@@H]1[C@H](O)[C@@H](C)/C=C/C=C/C=C/C=C/C=C/C=C/C=C/[C@H](O[C@@H]2O[C@H](C)[C@@H](O)[C@H](N)[C@@H]2O)C[C@@H]2O[C@](O)(C[C@@H](O)C[C@@H](O)[C@H](O)CC[C@@H](O)C[C@@H](O)CC(=O)O[C@H]1C)C[C@H](O)[C@H]2C(=O)O [amphotericin B] (first compound 12.5 µM) | 0.252 ± 0.013 | 0.196 ± 0.0087
